# Shown are actives, neighbours in structure and some others; about 2.4% of the full set was active somewhere.
# Cruzain inh Det: inhibitors of Trypanosoma cruzi cruzain with detergent | P25779 | purified cruzain, Z-FR-AMC fluorescence, 0.01% Triton | Potency, µM, without a hit: max response, negative = inhibition, actives largely listed as inhibitors | 200,000 compounds, 0.43% hits | AID 1478;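 also: plate controls were neutral wells for no effect and buffer without enzyme for full effect; nearly all actives have a fitted effect of over 40% in size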
# Target sequence (P25779 123-467 limits assumed): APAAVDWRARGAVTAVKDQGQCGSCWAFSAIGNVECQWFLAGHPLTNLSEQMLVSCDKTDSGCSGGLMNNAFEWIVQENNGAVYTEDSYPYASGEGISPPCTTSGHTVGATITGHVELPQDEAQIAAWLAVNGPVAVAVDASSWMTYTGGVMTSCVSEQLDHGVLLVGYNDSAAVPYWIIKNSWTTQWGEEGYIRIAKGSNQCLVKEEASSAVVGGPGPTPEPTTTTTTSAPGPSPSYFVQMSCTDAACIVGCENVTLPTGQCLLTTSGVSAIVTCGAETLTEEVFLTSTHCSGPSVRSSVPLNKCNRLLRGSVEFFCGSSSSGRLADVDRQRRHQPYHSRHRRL
#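 Purified cruzain (1.5 nM final) was preincubated with compounds for 15 min at room temperature in 100 mM sodium acetate pH 5.5, 5 mM DTT, 0.01% Triton X-100. Reaction started with 2 uM Z-FR-AMC; AMC fluorescence change over 60 s gave activity.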
# Cruzain inh noDet: cruzain (T. cruzi) inhibition without detergent | AID 1476 | purified cruzain, Z-FR-AMC fluorescence, no detergent | Potency, µM, for inactives: max response, negative = inhibition, most hits filed as inhibitors | 200,000 compounds, 2.3% hits;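 also: plate controls were enzyme without inhibitor for no effect and buffer without enzyme for full effect; nearly all actives have a fitted effect of over 40% in size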
#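 Detergent-free condition (0.00005% Triton X-100) in acetate buffer pH 5.5 with DTT. 1.5 nM enzyme and compound were pre-mixed 15 min, then 2 uM Z-FR-AMC substrate added; reaction progress from fluorescence change between first and third reads (60 s).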
# Active calls of the source: *; ? = inconclusive. Calls follow the shape of the dose curve; as a rule, active = well fitted curve in the direction sought with a large enough effect; inconclusive = small, poorly fitted or top-dose-only effect, or another doubt; inactive = no such curve, though single readings can be large; an effect the other way counts as inactive or inconclusive. Potency is read from the fitted curve at half-maximal effect.
SMILES,Cruzain inh Det,Cruzain inh noDet
CCCN1C(=O)c2[nH]nc(-c3ccccc3O)c2C1c1ccc(OCc2ccccc2)c(OC)c1 (configuration not stated),-8.3%,?
Cc1nn(CC(=O)NCc2ccc(Cl)cc2)c(=O)c2cc3sccc3n12,-0.5%,-14.2%
CC(C)C(=O)Nc1sc2c(c1-c1nc3ccccc3[nH]1)CCCC2,-1.0%,20µM*
CCOC(=O)c1c(NC(=S)Nc2cccc(C)c2)sc2c1CC(C)(C)SC2,-9.0%,20µM*
COC(=O)C(CCCCN1C(=O)C2C3C=CC(C3)C2C1=O)N1C(=O)C2C3C=CC(C3)C2C1=O (configuration not stated),-2.2%,-3.0%
CCOCCCNc1nc2c([nH]1)c(=O)n(C)c(=O)n2C,0.1%,-17.4%
COCCOc1cc(Nc2nnc(C(F)(F)F)s2)c(Cl)cc1Cl,-0.9%,-2.4%
Cc1ccc(-c2cn3c(n2)sc2cc(C(=O)NC4CCCCCC4)ccc23)c(C)c1,-1.2%,10µM*
Cc1ccccc1-c1cc(C(=O)Nc2nc3c(s2)CCCC3)c2ccccc2n1,-5.3%,?
Cc1cccc(Nc2ncc3c(n2)CC(C)CC3=O)c1 (configuration not stated),-7.2%,1.9%
CC12CN3CC(C)(CN(C1)C3c1ccc(OCc3ccccc3)cc1)C2=O (configuration not stated),2.4%,-3.5%
Cc1oc(-c2ccc(C(=O)NCc3ccccc3)cc2)nc1CS(=O)(=O)c1ccccc1,-5.9%,?
COc1ccc(-n2c(C)cc(/C=C3\SC(=S)N(Cc4ccco4)C3=O)c2C)cc1,-4.6%,7.94µM*
COc1ccccc1-c1nc(C#N)c(N2CCN(c3cccc(Cl)c3)CC2)o1,22.4µM*,?
Cc1ccc(S(=O)(=O)NCC(=O)OCC(=O)c2cccs2)cc1,-8.7%,-7.0%
CNC(=O)C1CCC(Cn2c(=O)c3sccc3n(CC(=O)NCc3cccc(OC)c3)c2=O)CC1 (configuration not stated),0.2%,13.7%
Cc1cccn2c(=O)c3cc(C(=O)NCc4ccco4)c(=N)n(CCOCCO)c3nc12,-4.0%,5.3%
O=[N+]([O-])c1ccc(Nc2nc(N/N=C\c3ccc4c(c3)OCO4)nc(N3CCCCC3)n2)cc1,4.7%,7.94µM*
O=C(Cn1c(C(=O)N2CCc3ccccc3C2)cc2sccc21)c1ccccc1,-7.4%,25.1µM*
COc1cc(/C=N/O)c(Br)cc1OCC(=O)Nc1ccccc1C,0.5%,-5.2%
COc1cc2c(cc1NC(=O)/C=C/c1ccc([N+](=O)[O-])cc1)oc1ccccc12,-2.3%,5.01µM*
COc1cc(NC(=O)c2cccs2)c(C(=O)OCC(=O)c2cc(C)n(-c3ccc(F)cc3)c2C)cc1OC,-2.5%,3.98µM*
CCSc1nc(-c2ccc(OC)cc2)cc(-c2ccccc2)c1C#N,-0.6%,-13.6%
COc1ccc(OCC2c3cc(OC)c(OC)cc3CCN2C(=O)COc2ccc(Cl)cc2Cl)cc1 (configuration not stated),1.1%,-29.8%
Cc1nn(-c2ccc3nnc(C)n3n2)c(C)c1CCC(=O)Nc1ccc(OC(F)(F)F)cc1,-0.5%,-7.5%
SMILES,Cruzain inh Det,Cruzain inh noDet
COc1cccc(CN2c3ccccc3-c3nc(SCC(=O)Nc4ccccc4Cl)ncc3S2(=O)=O)c1,-2.8%,15.8µM*
CN(C)c1ccc(-c2nc(-c3ccncc3)no2)cc1[N+](=O)[O-],-2.4%,-6.0%
Cc1ccccc1-n1c(C)cc(/C=C2/C(=O)NC(=O)N(Cc3ccco3)C2=O)c1C,-8.4%,4.3%
CC(CNC(=O)c1ccc(CSc2nc3ccncc3n2Cc2ccccc2)cc1)c1ccccc1 (configuration not stated),-8.3%,13.4%
O=C(Nc1nc2ccc(Cl)cc2s1)C1CCCO1 (configuration not stated),-9.3%,-6.6%
O=C(CCC1CCCCC1)Nc1c[nH]c(=O)[nH]c1=O,-0.9%,-1.4%
Cc1nc2cc(C(=O)OCC(=O)Nc3cccc(Cl)c3)ccc2n1-c1ccccc1,-7.3%,25.1µM*
COc1ccccc1-c1nc(C#N)c(N2CCN(C(c3ccccc3)c3ccccc3)CC2)o1,25.1µM*,7.94µM*
COc1ccc(C(=O)Nc2nc3c(s2)CCc2cc(OC)ccc2-3)cc1,-14.0%,-73.3%
O=S(=O)(Nc1cccc(Cl)c1)c1ccc2[nH]c3c(c2c1)CCCCCC3,4.3%,-27.1%
Cc1ccc2nc(SCC(=O)NCc3cccs3)c(C#N)cc2c1,5.7%,10µM*
COc1ccc(N2CCN(C(=O)c3ccncc3)CC2)cc1,5.5%,2.1%
O=C(N/N=C/c1ccccc1)c1ccc(CN2C(=O)c3cccc4cccc2c34)cc1,-1.7%,-68.1%
O=C(N/N=C/c1cn(-c2ccccc2)nc1-c1cccs1)c1ccc(Cl)cc1,-9.3%,12.6µM*
Cc1cc(-c2nnc(SCc3cccnc3)o2)no1,-0.7%,-14.8%
COc1ccc(NS(=O)(=O)c2ccc(-n3nnc4ccccc43)c([N+](=O)[O-])c2)cc1,-5.8%,?
CN(c1ccccc1)S(=O)(=O)c1ccc(NC(=O)c2ccc(-c3ccccc3)cc2)cc1,2.8%,25.1µM*
O=C(CCC(=O)OCC(=O)c1ccc(Cl)cc1)NC1CCCCC1,-6.7%,-8.1%
N#Cc1c[nH]n2c(NC3CCCC3)c(-c3ccc(Cl)cc3)nc12,-8.3%,?
O=C(CN1CCc2ccccc21)NCc1ccc2c(c1)OCO2,-1.8%,-4.2%
O=C(CNC(=O)c1ccc(Cl)cc1Cl)OCc1nc2ccccc2s1,7.94µM*,3.98µM*
